Source: PubChem
Sm TGR block = S. mansoni TGR enzyme inhibition | Q962Y6 | purified TGR, DTNB reduction, TNB absorbance 405 nm | Potency, µM (titrated, usually from 114 µM), inactives show at the top dose activity change, negative = inhibition, most hits filed as inhibitors | hit rate 3% among 360,000 | AID 485364; further: nearly all actives have a fitted effect of over 60% in size
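First, TGR (20 nM dispensed) and NADPH were mixed with compound. Second, a 15 min room-temperature incubation followed. Third, further NADPH and then DTNB were added to start the reaction. Finally, TNB absorbance was monitored kinetically.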
AMA1 RON2 block = AMA1-RON2 (P. falciparum) interaction inhibition; AlphaScreen AMA1-biotinylated RON2 peptide binding; Potency, µM (highest dose often 58.2 µM), for inactives: at the top dose activity change, negative = inhibition, actives largely listed as inhibitors; hit rate 0.2% among 360,000; AID 720542;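 further: 0% = vehicle wells and -100% = peptide control; nearly all actives have a fitted effect of over 45% in size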
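AMA1 (3D7) with his tag at 25 nM final met compounds first, then biotinylated RON2 peptide at 25 nM; detection used donor plus acceptor beads, 10 µg/mL apiece, read by AlphaScreen after 30 min at room temperature.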
FMDV inh = foot and mouth disease virus antiviral activity | FMDV antiviral cell-based qHTS | Potency, µM (doses to about 57.9 µM), for the others: top-dose activity change, negative = inhibition, hits mostly inhibitors | hit rate 1.2% among 410,000; calls by dose curve; tested in HEK293T cells; further: read-out not given here; nearly all actives have a fitted effect of over 45% in size
AmpC detergent = inhibitors of E. coli AmpC beta-lactamase with detergent; Potency, µM (highest dose often 114 µM), for the others: at the top dose activity change, negative = inhibition, actives largely listed as inhibitors; AmpC hydrolysis of nitrocefin, absorbance 480 nm, 0.01% Triton; AID 485294; P00811; hit rate 0.041% among 370,000;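 further: 0% = no-compound wells and -100% = no-enzyme wells; nearly all actives have a fitted effect of over 25% in size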
Target sequence (P00811 whole entry, looked up): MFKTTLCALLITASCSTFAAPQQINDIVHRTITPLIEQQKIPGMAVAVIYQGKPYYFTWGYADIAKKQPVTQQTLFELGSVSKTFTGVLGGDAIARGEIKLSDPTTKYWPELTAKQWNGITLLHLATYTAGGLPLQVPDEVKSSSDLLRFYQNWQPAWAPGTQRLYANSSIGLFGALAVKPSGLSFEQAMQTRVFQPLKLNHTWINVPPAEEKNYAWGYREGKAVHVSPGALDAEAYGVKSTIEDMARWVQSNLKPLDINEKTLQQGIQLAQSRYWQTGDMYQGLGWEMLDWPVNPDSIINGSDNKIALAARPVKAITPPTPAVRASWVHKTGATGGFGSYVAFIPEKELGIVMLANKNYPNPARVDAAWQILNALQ
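20 mM phosphate pH 7.0 + 0.01% (detergent screen) or 0.0001% Triton X-100; 5.3 nM AmpC reagent; cpd preinc 15 min RT; nitrocefin (800 uM stock) to start; A480 q20 s × 4 min; Activity was normalised to no-enzyme and no-compound control wells.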
AmpC inh no detg = inhibitors of E. coli AmpC beta-lactamase without detergent. hit rate 0.52% among 330,000. AmpC nitrocefin hydrolysis, absorbance 480 nm, 0.0001% Triton. Potency, µM (series often up to 57.1 µM), without a hit: at the top dose activity change, negative = inhibition, actives largely listed as inhibitors;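 further: plate controls were no compound for no effect and no enzyme for full effect; nearly all actives have a fitted effect of over 20% in size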
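20 mM phosphate pH 7.0 + 0.01% (detergent screen) or 0.0001% Triton X-100; 5.3 nM AmpC reagent; cpd preinc 15 min RT; nitrocefin (800 uM stock) to start; A480 q20 s × 4 min; Activity was normalised to no-enzyme and no-compound control wells.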
Active calls of the source: *; u = inconclusive; x = no result given. The list is not random: actives were taken first. Their share in the collection is about 4.1%. Unless noted, the call rests on the fitted dose curve; in most records, active means well fitted curve in the direction sought with a large enough effect; inconclusive means small, poorly fitted or top-dose-only effect, or another doubt; inactive means no such curve, though single readings can be large; an effect the other way counts as inactive or inconclusive. Unless noted, on the % scale 0 is the no-effect control and ±100 the full control effect; potency means the concentration at half of the fitted maximal effect.

SMILES | Sm TGR block | AMA1 RON2 block | FMDV inh | AmpC detergent | AmpC inh no detg
Cc1nn(-c2ccccc2)c(N)c1N=Nc1ccc2ccccc2c1 | 18% | 22µM* | 41% | -6% | 23%
Cc1cccc2c(C(=O)N3CCN(c4ccccn4)CC3)cc(-c3cccc(Br)c3)nc12 | -20% | -13% | 25µM* | 1% | 29%
COc1cccc(/C=C(/C(=O)OCC(N)=O)c2ccccc2)c1 | 1% | -28% | -19% | -12% | 10%
CC1=C(C(=O)O)N2C(=O)C(NC(=O)C(N)c3ccccc3)C2SC1 (centres undefined) | x | x | 6% | x | x
COc1ccc(-c2c[n+](CC(=O)OC3CC(C)CCC3C(C)C)c3n2CCC3)cc1 (centres undefined) | 3% | -3% | 13µM* | -9% | 100%
CCN(CC(=O)NCc1cccs1)C(=O)c1ccc([N+](=O)[O-])o1 | 45µM* | -3% | -14% | u | -14%
CCCc1c(-c2ccccc2F)ncn1CCc1ccccc1OC | x | u | 32µM* | x | x
COC(=O)c1sc(N)c(C(=O)OC)c1COC(=O)c1c(C)noc1C | -8% | 3% | -6% | -13% | 95%
CC1CCN(CC(=O)c2cccc(C(F)(F)F)c2)CC1 | 35µM* | u | 2% | 0% | -1%
CCCN1CCC(=O)N([C@H](CSc2ccc(C)cc2)CC(C)C)CC1 | 40µM* | -4% | 24% | -8% | 147%
N#CC(=C1C=C(Br)C(=NO)C=C1Cl)c1ccc(Cl)cc1 | x | 20µM* | u | x | x
CC(=O)c1ccc(NC(=S)Nc2cccc(S(=O)(=O)Nc3c(C)n(C)n(-c4ccccc4)c3=O)c2)cc1 | 14µM* | 13% | 37% | 2% | -48%
Cc1c(OCC(=O)NCCCN2CCOCC2)ccc2c1oc(=O)c1ccccc12 | 0% | 0% | -5% | -7% | -11%
O=C(NCc1nnc2n1CCN(Cc1ccnc3ccccc13)CC2)c1cccc(F)c1 | x | x | -1% | x | x
CCCn1cnc2c(N)c(C)c(C)cc21 | -16% | -7% | 2% | 6% | 0.32µM*
CCn1c(C(=O)N2CCC(C(=O)NCc3ccc4c(c3)OCO4)CC2)cc2sccc21 | -11% | -9% | 32µM* | u | 97%
O=C(Nc1ccc2oc(-c3cccnc3)nc2c1)c1cccnc1 | -22% | -23% | 13% | -5% | -14%
CC(=O)c1ccc(F)c(-c2cc(C)cc3c2OC(CNC(=O)c2cnc4ccccn4c2=O)C3)c1 (centres undefined) | x | x | 16% | x | x
CCOc1ccc(NC(=O)CN2CC(c3ccccc3)CC2=O)cc1 (centres undefined) | 4% | -1% | 6% | -15% | 2.5µM*
COc1cc(OC)cc(-c2c(C#Cc3ccsc3)c3cc(-c4ccc(OC)nc4)ccc3n2C)c1 | 28µM* | 11% | 6% | -7% | -11%
Cc1ccc(S(=O)(=O)c2nc(-c3ccccc3)oc2NCCN2CCOCC2)cc1 | 45µM* | 21% | -5% | -11% | 210%
COCCNP(=O)(c1ccccc1)c1nc2ccccc2s1 (centres undefined) | 10% | x | x | -5% | -6%
O=C1NC(=O)/C(=C\c2ccc(N3CCOCC3)o2)N1 | 8.9µM* | 92% | 7% | -8% | -16%
NC(=S)N/N=C/c1ccc(Br)o1 | u | 77% | 4% | u | -8%
O=C(O)c1cccc(NC2=C(N3CCOCC3)C(=O)c3ccccc3C2=O)c1 | 45µM* | -1% | 15% | -1% | -2%
SMILES | Sm TGR block | AMA1 RON2 block | FMDV inh | AmpC detergent | AmpC inh no detg
COc1ccc(Cn2c(-c3ccc(OC)cc3)nc3ccccc32)cc1 | -4% | 3% | -9% | -10% | 9%
COc1ccc(S(=O)(=O)N2CCN(S(=O)(=O)c3ccc(OC)cc3)CC2)cc1 | -9% | x | x | 0% | -10%
CC1CCN(C(=O)c2ccc(NC(=O)c3nsc4ccccc34)cc2)CC1 | 0% | x | 10% | -2% | x
CCOC(=O)[C@]12Cc3cc(Cl)ccc3[C@H]1N(C(C)C)C(=O)c1ccccc12 | x | -10% | 10µM* | x | x
COc1cc(-c2nc(-c3ccc4c(c3)-c3ccccc3S4(=O)=O)c(-c3ccccc3)[nH]2)cc(OC)c1OC | 56µM* | 14% | 0% | -4% | -8%
Oc1cc(-c2nc3ccccc3s2)cc2c1OCCN(Cc1cccn1-c1ccccn1)C2 | x | x | 16% | x | x
CCCOc1ccc(C2c3c(oc4ccccc4c3=O)C(=O)N2c2nnc(C(C)C)s2)cc1 (centres undefined) | -1% | x | 1% | 18% | x
CCCCCCCCSC1=CC(=O)C(OC)=C(OC)C1=O | x | 7.9µM* | 18µM* | x | x
COc1ccccc1C1CN(CCNC(=O)c2ccccc2Cl)Cc2ccccc2O1 (centres undefined) | x | x | 8% | x | x
c1ccc(CCc2nnc3n2CCN(Cc2ccc4ccccc4n2)CC3)cc1 | x | x | 28% | x | x
Cc1ccc(C(=O)CSc2nnnn2C(C)C)c(C)c1 | -3% | -1% | 14µM* | -1% | -13%
CCCCN(C)C(=O)C1CCC(Cn2c(=O)[nH]c3ccsc3c2=O)CC1 (centres undefined) | 5% | x | 1% | 20% | x
CC(=O)Nc1ccc(-c2cc(NC(C)=O)n(-c3ccccc3)n2)cc1 | -5% | 9% | -1% | -18% | -13%
Cc1cccc2sc(NC(=O)CN(C)S(=O)(=O)c3ccc(Br)s3)nc12 | -9% | -5% | u | 4% | -15%
COc1ccc(NC(=O)/C(=C\c2ccco2)NC(=O)c2ccco2)cc1 | -27% | 0% | 5% | -1% | -25%
Cc1cccc(Cn2cc(S(=O)(=O)c3ccc(Cl)cc3)c(=O)c3cc4c(cc32)OCO4)c1 | 1% | x | 5% | -11% | x
O=C1S/C(=C\c2ccc(N3CCOCC3)o2)C(=O)N1Cc1c(F)cccc1Cl | 2.8µM* | 4% | x | -2% | -8%
Nc1c(Cl)ncnc1N/N=C/c1cccnc1 | 50µM* | -12% | -8% | 4% | -14%
COc1ccc(-c2cc(C(=O)NCCN3CCOCC3)c3ccccc3n2)cc1 | -10% | -15% | 32% | -13% | 49%
COc1ccccc1N1CCN(c2nc3c(S(=O)(=O)c4ccc(C)c(C)c4)nnn3c3ccc(Cl)cc23)CC1 | -2% | x | -15% | -8% | x
